# PubChem BioAssay (Tox21)
# A number with no mark means an inactive call. Active and inactive are the calls of the source. The call rests on the fitted dose curve; in most records, active means well fitted curve in the direction sought with a large enough effect in the repeat runs; inconclusive means weak or mixed curves; inactive means flat fitted curve, though single readings scatter.
# Test: qHTS assay to test for compound auto fluorescence at 590 nm (red) in HEK293 cell free culture (AID 720683)
# Details: cell-free medium autofluorescence, Ex540/Em590 red; series mostly up to 91.3 µM; fluorescence, % of fluorescent control: at the top concentration
# Excerpt: U.S. Tox21 Program National Center for Advancing Translational Sciences [NCATS] NIH Chemical Genomics Center [NCGC] U.S. Environmental Protection Agency [EPA] National Institutes of Environmental Health Sciences [NIEHS] National Toxicology Program [NTP] U.S. Food and Drug Administration [FDA] Tox21 Assay Overview: Compound auto fluorescence often interferes with screening of the compound library against various biological targets and signaling pathways. Some of these compounds may have fluorophoric properties. Such properties may interfere with the assay outputs resulting in false positives and/or negatives. To decrease such complications and ensure the compound activities are relevant in terms of biological response, the Tox21 10K compound library was screened for auto fluorescence. From the fluorophores used as reporter signals in our screening assays, the auto fluorescence equivalencies of compounds against three fluorophores have been evaluated: Triamterene, Fluorescein and Rose Bengal sodium for blue, green and red fluorescence, respectively. The fluorescence intensities were measured using Excitation/Emission wavelengths at 405/460nm, 485/535nm and 540/590nm for blue, green and red labels, respectively. This assay includes the red fluorescence data.
# Tox21 Assay Protocol Summary: 5 uL of culture medium (DMEM containing 10% FBS) per well was dispensed into black wall/clear bottom 1536-well plates using a Multidrop Combi Dispenser (ThermoFisher Scientific, Waltham, MA). After 23 nL compound or DMSO vehicle was transferred into assay plate by a pintool work station (Kalypsys, San Diego, CA), fluorescence intensities in the assay plates were measured by an Envision (PerkinElmer, Shelton, CT) plate reader using three labels for measuring blue, green and red fluorescence at […] 460, 535 and 590nm respectively.
# On the % scale 0 is the no-effect control and ±100 the full control effect.
Compound,"fluorescence, % of fluorescent control",outcome
O=C(N[C@@H](Cc1ccccc1)[C@@H](O)C(=O)N1C[C@@H](O)[C@@H](O)C1)c1cc2cc(Cl)ccc2[nH]1,-0.0459%,–
Cc1c(Nc2ncccc2C(=O)O)cccc1C(F)(F)F,-0.29% [at 18.6 µM],–
CCCCCCOC(=O)c1ccccc1,0.0294%,–
C=C(C)C(=O)OCCCCCCCCCCOC(=O)C(=C)C,-0.388%,–
CC(=O)c1cccnc1,-0.327%,–
Cc1ccccc1CCO,0.208%,–
CNc1ccccc1,0.027%,–
Sc1nc(S)nc(S)n1,-0.0004% [at 46 µM],–
Nc1ncnc2c1ncn2[C@@H]1O[C@H](CO)[C@@H](O)[C@H]1O,0.231% [at 46 µM],–
CC1(C)CC(=O)CC(C)(C)N1,0.475%,–
Nc1nc(Cl)nc2c1ncn2[C@H]1C[C@H](O)[C@@H](CO)O1,–,inactive
C=CC(=O)OCCCCCCCCCC,0.017%,–
C=CC(=O)NC(C)(C)C,-0.0208%,–
CC(=O)CC/C=C(\C)CC/C=C(\C)CC/C=C(\C)CCC=C(C)C,-0.326% [at 46 µM],–
O=c1[nH][nH]c2ccccc12,-0.137% [at 95.7 µM],–
CC(=O)OCC(=O)[C@@]1(O)CC[C@H]2[C@@H]3CCC4=CC(=O)C=C[C@]4(C)[C@@]3(F)[C@@H](O)C[C@@]21C,0.0194% [at 18.6 µM],–
N#CCCCC(C#N)CCC#N (stereo not given),-0.0648%,–
C=C[Si]1(C)O[Si](C)(C=C)O[Si](C)(C=C)O[Si](C)(C=C)O1 (stereo not given),0.0245%,–
CC1(C)[C@@H]2CC[C@]3(C2)[C@@H]1C(=O)CCC3(C)C,-0.152%,–
CCC(=O)O[C@@H]1C[C@H]2CC[C@]1(C)C2(C)C,-0.145%,–

Compound,"fluorescence, % of fluorescent control",outcome
O=C(Nc1ccccc1)c1cc([N+](=O)[O-])ccc1Cl,0.0072%,–
COc1ccc(CN(CCN(C)C)c2ncccn2)cc1,0.167% [at 46 µM],–
C[Si](C)(C)O[Si](C)(C)O[Si](C)(C)C,0.242%,–
Clc1cc(Cl)c2c(c1)N=C1CCCCCN1C2,-0.038% [at 46 µM],–
CS(C)=O,-0.0916%,–
O=Cc1ccc(Cl)c([N+](=O)[O-])c1,0.109%,–
O=C(Nc1ccc2c(c1)Cc1ccccc1-2)C(F)(F)F,0.0251%,–
C[C@H](CN1CCCC1)C(=O)c1ccc(C(F)(F)F)cc1,0.194% [at 46 µM],–
SCCOCCOCCS,-0.17%,–
CCOc1ccc(NC(C)=O)cc1N,0.0837% [at 95.7 µM],–
CC(C)C/C=C(\C=O)c1ccccc1,-0.326%,–
COC(=O)c1cc(Cl)ccc1[N+](=O)[O-],-0.0348%,–
Cc1nc(C)c(C)nc1C,-0.0181%,–
CC(C)=CCCC(C)C=O (stereo not given),-0.0014%,–
CO[C@@H]1COCC[C@@H]1N[C@@H]1CC[C@@](C(=O)N2CCc3ncc(C(F)(F)F)cc3C2)(C(C)C)C1,0.0979%,–
C=CCCC,0.133% [at 95.7 µM],–
C=Cc1ccc(C=C)cc1,0.0459% [at 95.7 µM],–
CCn1nc(Cc2ccccc2)cc1C1CCN(C[C@H]2C[C@H](N(C)[C@@H](C(=O)O)C(C)C)C[C@@H]2c2cccc(F)c2)CC1,0.0622%,–
c1ccc(-c2ccc(-c3ccccc3)cc2)cc1,-0.201% [at 18.6 µM],–
CCCN(C1CCN(C(=O)C2CCNCC2)CC1)[C@@H]1CCc2ccc(OC)cc2C1,0.119%,–
